Test results published in PubChem BioAssay AID1851 (National Center for Advancing Translational Sciences (NCATS), 2009).
Several values for one entry are separate records, joined by “and”; a condition that tells them apart may be missing. Equal values may be shown once. Hit rate of the full screen: of about 16,000 compounds, about 5,700 (36%) were called active. Roughly 24% stayed inconclusive and do not appear here. Some of the results follow. Values without a mark were called inactive. The call rests on the fitted dose curve; in most records, active means well fitted curve in the direction sought with a large enough effect; inconclusive means small, poorly fitted or top-dose-only effect, or effect the other way; inactive means no such curve, though single readings can be large or run the other way.

target: Cytochrome P450 1A2 (Homo sapiens) (UniProt P05177); assay: Cytochrome panel assay with activity outcomes; conditions: recombinant CYP, pro-luciferin dealkylation, luminescence, p450-cyp1a2; series mostly up to 57.1 µM
On the % scale 0 is the no-effect control and ±100 the full control effect.

Cytochrome P450 1A2 (Homo sapiens), sequence (P05177 whole entry, looked up): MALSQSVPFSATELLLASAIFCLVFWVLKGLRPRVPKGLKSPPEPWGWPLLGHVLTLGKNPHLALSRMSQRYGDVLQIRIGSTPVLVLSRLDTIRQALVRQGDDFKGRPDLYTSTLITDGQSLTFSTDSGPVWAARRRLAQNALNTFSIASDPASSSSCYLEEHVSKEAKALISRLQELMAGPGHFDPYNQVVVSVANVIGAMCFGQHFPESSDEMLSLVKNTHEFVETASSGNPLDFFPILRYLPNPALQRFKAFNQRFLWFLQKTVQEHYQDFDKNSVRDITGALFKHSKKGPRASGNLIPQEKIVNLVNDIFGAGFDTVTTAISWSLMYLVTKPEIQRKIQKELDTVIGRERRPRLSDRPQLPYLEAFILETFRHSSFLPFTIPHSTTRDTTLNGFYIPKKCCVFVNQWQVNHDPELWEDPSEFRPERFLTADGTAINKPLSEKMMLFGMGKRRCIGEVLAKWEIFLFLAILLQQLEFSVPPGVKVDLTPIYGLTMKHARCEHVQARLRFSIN

| Structure (SMILES) | AC50 | activity, negative = inhibition |
| --- | --- | --- |
| Nc1nc(Cl)nc2c1ncn2[C@@H]1O[C@@H](COP(=O)(O)OP(=O)(O)OP(=O)(O)O)[C@@H](O)[C@H]1O | inactive | – |
| COc1ccccc1-c1ccc2ncnc(N3CCN(C)CC3)c2c1 | 3.16 µM (active) | – |
| O=C(CSC1=NCCS1)N1CCN(c2ccc(Cl)cc2)CC1 | 14.1 µM (active) | – |
| CCCCNCCOCCSc1ccc(Cl)cc1 | 12.6 µM (active) | – |
| Cc1noc(C)c1C(=O)N1CCC[C@@]2(CCN(Cc3cc(C(F)(F)F)cc(C(F)(F)F)c3)C2)C1 | inactive | – |
| COc1cc2c(cc1OC)C(C(=O)Nc1ccc3c(c1)OCCO3)C(c1cccnc1)N(C)C2=O (configuration not stated) | inactive | – |
| CCc1nc2c(c(SC)nn2-c2ccccc2)c(N)c1C(=O)OC | 0.631 µM (active) | – |
| CCOC(=O)C1=C(c2ccccc2)OC(N)=C(C#N)C1c1ccc(Cl)s1 (configuration not stated) | 0.398 µM (active) | – |
| FC(F)(F)c1cc(Sc2ccccc2)nc(-c2ccccn2)n1 | 0.891 µM (active) | – |
| c1cncc(-c2ccc3ncnc(N4CCNCC4)c3c2)c1 | 1.26 µM (active) | – |
| O=C(O)CC[C@@H](C(=O)O)N1C(=O)c2ccccc2C1=O | inactive | – |
| COCCn1c(=O)c(-c2cn(C)c3ccccc23)nc2cnc(OCc3ccccc3)nc21 | 5.01 µM (active) | – |
| c1ccc(CNc2ccnc(-c3ccc4c(c3)OCO4)n2)cc1 | 0.398 µM (active) | – |
| CN(C)c1ncnc2ccc(-c3ccccc3C#N)cc12 | 0.398 µM (active) | – |
| CC[N+](C)(CC)CCC[n+]1c(-c2ccccc2)c2cc(N)ccc2c2ccc(N)cc21 | 12.6 µM (active) | – |
| CCSc1nc2c(c(=O)[nH]1)C(c1ccccn1)C1=C(CC(C)(C)CC1=O)N2 (configuration not stated) | inactive | – |
| CCCC1S/C(=N/N=C/c2ccc(OC)cc2)N(Cc2ccc(OC)cc2)C1=O (configuration not stated) | inactive | – |
| O=c1cnc2cnc(Nc3ccccc3)nc2n1Cc1cccs1 | 1 µM (active) | – |
| Cc1nc(Cl)c(C#N)cc1-c1ccccc1 | 1 µM (active) | – |
| CCOc1ccc(N(C(=O)/C=C/C(=O)Nc2cc(C)on2)C(C(=O)NC2CCCC2)c2ccccc2C)cc1 (configuration not stated) | inactive | – |
| Cc1c(Cl)c(S(N)(=O)=O)cc2c1=NC=NS=2(=O)O | – | -9.57% [at 2.29 µM] |
| O=C(O)c1c(Br)c(Br)c(Br)c(Br)c1C1c2ccc(O)cc2Oc2cc(O)ccc21 | – | -6.83% [at 2.29 µM] |
| CN(C)Cc1ccccc1-c1nc(N2CCOCC2)c2ccccc2n1 | 20 µM (active) | – |

| Structure (SMILES) | AC50 | activity, negative = inhibition |
| --- | --- | --- |
| CN(C)S(=O)(=O)c1ccc2c(c1)/C(=C/c1cc3c([nH]1)CCCC3)C(=O)N2 | 0.316 µM (active) | – |
| O=C(O)[C@H]1[C@H](C(=O)O)[C@H](C(=O)O)C[C@@H]1C(=O)O | – | -9.47% [at 11.4 µM] |
| O=c1c(-c2ccccc2)nc2cncnc2n1C1CC1 | 2 µM (active) | – |
| COc1ccccc1N1CCN(CCCCNC(=O)c2ccc3ccccc3c2)CC1 | – | -12.9% [at 25.6 µM] |
| CNc1ncnc2ccc(-c3cccc(NS(C)(=O)=O)c3)cc12 | 0.316 µM (active) | – |
| O=C(c1n[nH]c(=O)c2ccccc12)N1CCN(C2c3ccccc3-c3ccccc32)CC1 | 15.8 µM (active) | – |
| C[N+](C)(CCCCCC[N+](C)(C)CCCN1C(=O)c2cccc3cccc(c23)C1=O)CCCN1C(=O)c2cccc3cccc(c23)C1=O | inactive | – |
| O=C(c1cnccn1)N1CCC2(CC1)CN(Cc1nccs1)C2 | inactive | – |
| COc1cccc(-c2ccc3ncnc(Nc4ccccc4)c3c2)c1 | 1 µM (active) | – |
| CCOC(=O)N1CCN(c2nc(-c3cccs3)cc(C(F)(F)F)n2)CC1 | 2.82 µM (active) | – |
| Fc1cccc(NC(=S)NCCCN2CCOCC2)c1 | inactive | – |
| N/C(CC/C(N)=N/O)=N\O | – | -17.8% [at 11.4 µM] |
| O=C(COC(=O)c1cccnc1)c1ccc(Cl)c(Cl)c1 | 0.891 µM (active) | – |
| Cc1ccc(S(=O)(=O)NC(=O)CSc2nc3ccccc3s2)cc1 | inactive | – |
| C=CCN1CCc2cc(O)c(O)cc2[C@H](c2ccccc2)C1 | inactive | – |
| CCCNS(=O)(=O)c1ccc(OCC(=O)OC)cc1 | inactive | – |
| COc1cccc(OC)c1OCCNC[C@@H]1COc2ccccc2O1 | 12.6 µM (active) and 25.1 µM (active) | – |
| O=C1C[C@@H](O)[C@@H](O)[C@@H]2[C@H]3C(=O)N(c4ccc(F)cc4F)C(=O)[C@@H]3CC[C@@H]12 | – | -7.03% [at 11.4 µM] |
| CN/C(=C\[N+](=O)[O-])NCCSCc1csc(CN(C)C)n1 | inactive | – |
| CC(C)=NOCc1cccc(-c2cc(-c3ccccc3)no2)c1 | – | 1.37% [at 11.4 µM] |
| CC1CCN(c2ccccc2NC(=S)NC(=O)c2cccs2)CC1 | 7.08 µM (active) | – |
| Cc1ccccc1CN1C2=NCCN2C(=O)C2=C1CCN(Cc1ccccc1)C2 | – | -2.99% [at 11.4 µM] |
| O=C(NCC(c1cccs1)N1CCOCC1)c1ccco1 (configuration not stated) | inactive | – |

| Structure (SMILES) | AC50 | activity, negative = inhibition |
| --- | --- | --- |
| O=C(OCCN1CCCCC1)c1c[nH]c2ccccc12 | 12.6 µM (active) and 15.8 µM (active) | – |
| CCC1(c2ccccc2)C(=O)NCNC1=O | inactive | – |
| Cc1ccccc1N1CCN(S(=O)(=O)C[C@@]23CC[C@H](C[C@H]2NC(=O)[C@@H](N)CCS(C)(=O)=O)C3(C)C)CC1 | inactive | – |
| c1ccc(-c2nc(NCCCn3ccnc3)c3oc4ccccc4c3n2)cc1 | 0.0398 µM (active) | – |
| O=S(=O)(c1ccccc1)N1CCC2(CCCN(c3cccc(-c4ccccc4)c3)C2)CC1 | inactive | – |
| Cc1ccc2c(c1)C1(SCCS1)C(=O)N2 | 0.891 µM (active) | – |
| COc1ccc2[nH]cc(CCNc3ccnc(-c4ccc(C(=O)N(C)C)cc4)n3)c2c1 | 12.6 µM (active) | – |
| CCn1c2ccccc2c2cc(N=C3SC(CC(=O)Nc4ccccc4OC)C(=O)N3C)ccc21 (configuration not stated) | inactive | – |
| Cc1ccc(/C=N/NC(=O)C2CCN(Cc3ccc(F)cc3Cl)CC2)o1 | inactive | – |
| COc1ccc(Nc2ncc(C(=O)N3CCN(Cc4ccccc4)CC3)c3ccccc23)cc1 | inactive | – |
| O=c1c(-c2cc(F)cc(F)c2)nc2cncnc2n1C1CC1 | 1.26 µM (active) | – |
| O=C(CSCc1ccccc1)Nc1ccc(S(=O)(=O)N2CCOCC2)cc1 | inactive | – |
| COc1ncc2nc(-c3cn(C)c4ccccc34)c(=O)n(CCC#N)c2n1 | 5.01 µM (active) | – |
| O=C(CCCN1CCC(O)(c2cccc(C(F)(F)F)c2)CC1)c1ccc(F)cc1 | inactive | – |
| O=[N+]([O-])c1cccnc1NCCNc1ncc(C(F)(F)F)cc1Cl | 2 µM (active) | – |
| COc1ccc(/C=N/NC(=O)c2cccc([N+](=O)[O-])c2)cc1OS(=O)(=O)c1ccc(C)cc1 | inactive | – |
| COc1cccc(-c2ccc3ncnc(NCc4ccc(OC)cc4OC)c3c2)c1 | 2.51 µM (active) | – |
| CC(=O)Nc1cc(C(F)(F)F)ccc1Oc1cccc(Br)c1 | 10 µM (active) | – |
| O=c1c(CCc2ccccc2)nc2cncnc2n1-c1ccccc1 | 15.8 µM (active) | – |
| COc1ccc2[nH]cc(CCNc3ncncc3-c3ccccc3Cl)c2c1 | 0.631 µM (active) | – |
| [N-]=[N+]=NC[C@@H]1O[C@@H](n2cnc3c(N)ncnc32)[C@@H]2O[C@@H]21 | – | -13.8% [at 11.4 µM] |
| O=S(=O)(c1ccccc1)N1CCC2(CC1)CN(c1ccccn1)C2 | inactive | – |
| O=C(c1ccc([N+](=O)[O-])cc1)n1nc(-c2ccccc2)nc1NCc1ccccc1 | 7.08 µM (active) | – |

| Structure (SMILES) | AC50 | activity, negative = inhibition |
| --- | --- | --- |
| COc1cnc(NS(=O)(=O)c2ccc(N)cc2)nc1 | inactive | – |
| c1ccc2c(c1)ncn2-c1ccc(-c2ccnc(-c3ccncc3)n2)cc1 | 0.316 µM (active) | – |
| COc1ccc(-n2c(=O)c(-c3cn(C)c4ccccc34)nc3cnc(N4CCNCC4)nc32)cc1 | 15.8 µM (active) | – |
| COc1ccc2nc(SCC(=O)c3ccco3)[nH]c2c1 | 7.08 µM (active) | – |
| Cc1cc(C=O)c(C)n1-c1ccc(NC2CCCC2)c([N+](=O)[O-])c1 | 0.447 µM (active) | – |
| Cc1ccnc(N)c1 | inactive | – |
| Cc1cc(N)c2ccccc2[n+]1CCCCCCCCCCCCCC[n+]1c(C)cc(N)c2ccccc21 | inactive | – |
| CN1CCN(c2ncc3nc(-c4ccc(F)cc4)c(=O)n(C4CC4)c3n2)CC1 | 12.6 µM (active) | – |
| Cc1c(C)n(C(=O)CN2CCC(C)CC2)c2ccccc12 | 4.47 µM (active) | – |
| COCCN(C(=O)c1ccco1)c1nnc(-c2ccc(OC)cc2)s1 | 15.8 µM (active) | – |
| CCn1ccc(C(=O)Oc2ccc(Cl)cc2)n1 | 14.1 µM (active) | – |
| O=C(NCCNC[C@@H](O)COc1ccc(O)cc1)N1CCOCC1 | inactive | – |
| CC[C@@]12CCCN3CCc4c(n(c5ccccc45)C(=O)C1)[C@H]32 | – | -9.85% [at 2.29 µM] |
| Cc1ccccc1N=C(N)Nc1ccccc1C | inactive | – |
| CC(C)NC(=O)N1CCC2(CC1)CCN(C(=O)c1ccco1)CC2 | inactive | – |
| CCn1cc(C(=O)NCC(=O)OC)c2cc(OC)c(OC)cc2c1=O | inactive | – |
| Cc1ccc(NCCC(=O)c2ccc(Cl)cc2)cc1C | 0.631 µM (active) | – |
| CCOc1ccccc1NC(=O)C1=C(C)NC(=O)NC1c1cccc(OC)c1OC (configuration not stated) | inactive | – |
| CC[C@]1(C)CC(=O)NC1=O | inactive | – |
| Cc1ccc(C2C(C(=O)c3sc(C)nc3C)=C(O)C(=O)N2CCN2CCOCC2)o1 (configuration not stated) | inactive | – |
| CC1CC(OCC(O)CN2CCN(Cc3ccccc3)CC2)CC(C)(C)C1 (configuration not stated) | inactive | – |
| CCCc1cc(=O)oc2cc(OCC(=O)N3CCc4ccccc43)ccc12 | inactive | – |
| CCCNC(=O)OC[C@@H]1O[C@H](c2ccccc2)C=C[C@@H]1Oc1ccc(OC)cc1 | – | -7.29% [at 11.4 µM] |
